# Experimental data reported in PubChem BioAssay AID1159580 (chemical genetic matrix, 2015).
# Several values for one entry are separate records, joined by “and”; a condition that tells them apart may be missing. Identical values can stand only once. Among all 5,500 compounds or so, about 2,000 (36%) were called active. Inconclusive results (about 18%) are left out. Rule as the data show it: active = normalized growth mostly below about 0.91 (no sharp cut-off); inconclusive = no clear call, values can overlap the other calls; inactive = mostly above about 0.92. The list shows a part of the results.
# Experiment: chemical genetic growth profiling, strain panel (AID 1159580);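 also: tested at 20 µM; growth read once vehicle control cultures reached saturation at 30 °C; 1 = growth at the plate median or of vehicle wells; lower values mean less growth of the strain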
# Settings: S. cerevisiae deletion strains, growth OD
smiles,measurement,setting,value
COC(=O)COc1cc(Cl)c(Cl)cc1Cl,normalized growth,"locus YAL013W, strain DEP1, stronger effect = lower value",0.982 (inactive)
same,normalized growth,"locus YAL021C, strain ccr4, stronger effect = lower value",0.993 (inactive)
same,normalized growth,"locus YAL026C, strain drs2, stronger effect = lower value",0.996 (inactive)
same,normalized growth,"locus YAL030W, strain snc1, stronger effect = lower value",0.998 (inactive)
same,normalized growth,"locus YBL061C, strain skt5, stronger effect = lower value",0.989 (inactive)
same,normalized growth,"locus YBR009C, strain hhf1, stronger effect = lower value",0.989 (inactive)
same,normalized growth,"locus YBR021W, strain FUR4, stronger effect = lower value",0.98 (inactive)
same,normalized growth,"locus YBR023C, strain chs3, stronger effect = lower value",0.99 (inactive)
same,normalized growth,"locus YBR171W, strain sec66, stronger effect = lower value",1.01 (inactive)
same,normalized growth,"locus YBR229C, strain ROT2, stronger effect = lower value",0.981 (inactive)
same,normalized growth,"locus YBR231C, strain swc5, stronger effect = lower value",0.99 (inactive)
same,normalized growth,"locus YBR279W, strain paf1, stronger effect = lower value",1 (inactive)
same,normalized growth,"locus YCL011C, strain gbp2, stronger effect = lower value",0.99 (inactive)
same,normalized growth,"locus YCL016C, strain dcc1, stronger effect = lower value",1.01 (inactive)
same,normalized growth,"locus YCL029C, strain bik1, stronger effect = lower value",0.957 (inactive)
same,normalized growth,"locus YCL061C, strain MRC1, stronger effect = lower value",0.985 (inactive)
same,normalized growth,"locus YCL069W, strain vba3, stronger effect = lower value",0.986 (inactive)
same,normalized growth,"locus YCR088W, strain abp1, stronger effect = lower value",0.985 (inactive)
same,normalized growth,"locus YDL005C, strain med2, stronger effect = lower value",1.01 (inactive)
same,normalized growth,"locus YDL035C, strain GPR1, stronger effect = lower value",1.01 (inactive)
same,normalized growth,"locus YDL040C, strain nat1, stronger effect = lower value",0.996 (inactive)
same,normalized growth,"locus YDL074C, strain BRE1, stronger effect = lower value",0.943 (inactive)
same,normalized growth,"locus YDL101C, strain DUN1, stronger effect = lower value",0.977 (inactive)
same,normalized growth,"locus YDL134C, strain PPH21, stronger effect = lower value",0.978 (inactive)
same,normalized growth,"locus YDL185W, strain tfp1, stronger effect = lower value",0.992 (inactive)
same,normalized growth,"locus YDL192W, strain arf1, stronger effect = lower value",0.989 (inactive)
same,normalized growth,"locus YDR001C, strain nth1, stronger effect = lower value",0.988 (inactive)
same,normalized growth,"locus YDR069C, strain doa4, stronger effect = lower value",1.02 (inactive)
same,normalized growth,"locus YDR101C, strain arx1, stronger effect = lower value",0.954 (inactive)
same,normalized growth,"locus YDR137W, strain rgp1, stronger effect = lower value",0.839 (active)
same,normalized growth,"locus YDR150W, strain NUM1, stronger effect = lower value",0.976 (inactive)
same,normalized growth,"locus YDR159W, strain sac3, stronger effect = lower value",0.973 (inactive)
same,normalized growth,"locus YDR162C, strain NBP2, stronger effect = lower value",0.965 (inactive)
same,normalized growth,"locus YDR195W, strain ref2",1.02 (inactive)
same,normalized growth,"locus YDR297W, strain sur2, stronger effect = lower value",1.02 (inactive)
same,normalized growth,"locus YDR318W, strain mcm21, stronger effect = lower value",0.955 (inactive)
same,normalized growth,"locus YDR334W, strain swr1, stronger effect = lower value",1 (inactive)
same,normalized growth,"locus YDR335W, strain msn5, stronger effect = lower value",1.01 (inactive)
same,normalized growth,"locus YDR388W, stronger effect = lower value",0.974 (inactive)
same,normalized growth,"locus YDR392W, strain spt3, stronger effect = lower value",0.963 (inactive)
same,normalized growth,"locus YDR502C, strain sam2, stronger effect = lower value",0.969 (inactive)
same,normalized growth,"locus YEL003W, strain gim4, stronger effect = lower value",1.01 (inactive)
same,normalized growth,"locus YEL037C, strain rad23, stronger effect = lower value",0.997 (inactive)
same,normalized growth,"locus YEL061C, strain CIN8 (second series), stronger effect = lower value",0.993 (inactive)
same,normalized growth,"locus YEL061C, strain CIN8, stronger effect = lower value",0.98 (inactive)
same,normalized growth,"locus YER015W, strain faa2, stronger effect = lower value",0.998 (inactive)
same,normalized growth,"locus YER016W, strain bim1, stronger effect = lower value",0.999 (inactive)
same,normalized growth,"locus YER110C, stronger effect = lower value",0.954 (inactive)
same,normalized growth,"locus YER111C, strain swi4, stronger effect = lower value",0.997 (inactive)
same,normalized growth,"locus YER155C, strain BEM2 (second series), stronger effect = lower value",1.01 (inactive)
same,normalized growth,"locus YER155C, strain BEM2, stronger effect = lower value",0.983 (inactive)
same,normalized growth,"locus YER167W, strain BCK2, stronger effect = lower value",0.975 (inactive)
same,normalized growth,"locus YFR010W, strain ubp6, stronger effect = lower value",1.01 (inactive)
same,normalized growth,"locus YGL078C, strain dbp3, stronger effect = lower value",0.96 (inactive)
same,normalized growth,"locus YGL086W, strain mad1, stronger effect = lower value",0.976 (inactive)
same,normalized growth,"locus YGL167C, strain pmr1, stronger effect = lower value",0.997 (inactive)
same,normalized growth,"locus YGL173C, strain kem1, stronger effect = lower value",0.998 (inactive)
same,normalized growth,"locus YGL227W, strain vid30, stronger effect = lower value",0.979 (inactive)
same,normalized growth,"locus YGL240W, strain doc1, stronger effect = lower value",0.995 (inactive)
same,normalized growth,"locus YGL248W, strain PDE1, stronger effect = lower value",0.987 (inactive)
same,normalized growth,"locus YGL253W, strain hxk2, stronger effect = lower value",1.01 (inactive)
same,normalized growth,"locus YGR078C, strain PAC10, stronger effect = lower value",0.968 (inactive)
same,normalized growth,"locus YGR135W, strain pre9, stronger effect = lower value",0.971 (inactive)
same,normalized growth,"locus YGR229C, strain SMI1, stronger effect = lower value",0.942 (inactive)
same,normalized growth,"locus YGR252W, strain gcn5, stronger effect = lower value",1 (inactive)
same,normalized growth,"locus YHR013C, strain ard1, stronger effect = lower value",1.13 (inactive)
same,normalized growth,"locus YHR027C, strain rpn1, stronger effect = lower value",1.03 (inactive)
same,normalized growth,"locus YHR030C, strain SLT2, stronger effect = lower value",0.967 (inactive) and 0.86 (inactive)
same,normalized growth,"locus YHR079C, strain IRE1 (second series), stronger effect = lower value",0.953 (inactive)
same,normalized growth,"locus YHR079C, strain IRE1, stronger effect = lower value",0.884 (inactive)
same,normalized growth,"locus YHR094C, strain hxt1, stronger effect = lower value",0.964 (inactive)
same,normalized growth,"locus YHR129C, strain ARP1, stronger effect = lower value",0.976 (inactive)
same,normalized growth,"locus YHR142W, strain chs7, stronger effect = lower value",0.988 (inactive)
same,normalized growth,"locus YHR200W, strain rpn10, stronger effect = lower value",0.982 (inactive)
same,normalized growth,"locus YIL066C, strain RNR3, stronger effect = lower value",0.948 (inactive)
same,normalized growth,"locus YIL073C, strain SPO22, stronger effect = lower value",1.04 (inactive)
same,normalized growth,"locus YIL125W, strain kgd1, stronger effect = lower value",0.957 (inactive)
same,normalized growth,"locus YIR030C, strain dcg1, stronger effect = lower value",0.953 (inactive)
same,normalized growth,"locus YJL092W, strain hpr5, stronger effect = lower value",0.989 (inactive)
same,normalized growth,"locus YJL095W, strain BCK1 (second series), stronger effect = lower value",0.991 (inactive)
same,normalized growth,"locus YJL095W, strain BCK1, stronger effect = lower value",0.853 (inactive) and 0.874 (active)
same,normalized growth,"locus YJL115W, strain asf1, stronger effect = lower value",1.01 (inactive)
same,normalized growth,"locus YJL129C, strain trk1, stronger effect = lower value",0.971 (inactive)
same,normalized growth,"locus YJL134W, strain LCB3, stronger effect = lower value",0.974 (inactive)
same,normalized growth,"locus YJL154C, strain vps35, stronger effect = lower value",0.99 (inactive)
same,normalized growth,"locus YJL164C, strain tpk1, stronger effect = lower value",0.997 (inactive)
same,normalized growth,"locus YJL166W, strain qcr8, stronger effect = lower value",0.995 (inactive)
same,normalized growth,"locus YJL168C, strain set2, stronger effect = lower value",0.976 (inactive)
same,normalized growth,"locus YJL187C, strain SWE1 (second series), stronger effect = lower value",0.983 (inactive)
same,normalized growth,"locus YJL187C, strain SWE1, stronger effect = lower value",1 (inactive)
same,normalized growth,"locus YJR043C, strain POL32, stronger effect = lower value",0.942 (inactive)
same,normalized growth,"locus YJR066W, strain TOR1, stronger effect = lower value",0.842 (inactive)
